{
  "source": "the supplement of paper PMC8728848",
  "test_in_all_cases": "glycan array binding signal (z-score within array); higher = stronger binding",
  "key": {"[1]": {"system": "Gal(a1-3)Gal(b1-3)[Fuc(a1-4)]GlcNAc(b1-2)Man(a1-3)[Gal(a1-3)Gal(b1-3)[Fuc(a1-4)]GlcNAc(b1-2)Man(a1-6)]Man(b1-4)GlcNAc(b1-4)GlcNAc", "details": "glycan notation: IUPAC condensed, linker removed", "method_in_brief": "(§1)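 Arrays were curated from the Consortium for Functional Glycomics database, 3228 in total, and kept only where the protein sequence was available. Binding is expressed as a within-array Z-score. This score was averaged across arrays of the same protein sequence at different concentrations or buffers and across linkers, and negative values can be read as non-binding.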"}, "Fuc(b1-3)GlcNAc": {"system": "Fuc(b1-3)GlcNAc", "details": "glycan notation: IUPAC condensed, linker removed", "method_in_brief": "as §1"}, "[2]": {"system": "Gal(a1-3)[Gal(a1-4)]Gal(b1-4)GlcNAc", "details": "glycan notation: IUPAC condensed, linker removed", "method_in_brief": "as §1"}, "Gal(a1-4)Gal(b1-4)Gal": {"system": "Gal(a1-4)Gal(b1-4)Gal", "details": "glycan notation: IUPAC condensed, linker removed", "method_in_brief": "as §1"}, "Gal(a1-2)Gal": {"system": "Gal(a1-2)Gal", "details": "glycan notation: IUPAC condensed, linker removed", "method_in_brief": "as §1"}, "Fuc(a1-4)GlcNAc": {"system": "Fuc(a1-4)GlcNAc", "details": "glycan notation: IUPAC condensed, linker removed", "method_in_brief": "as §1"}, "Gal(a1-3)Gal(b1-3)GlcNAc": {"system": "Gal(a1-3)Gal(b1-3)GlcNAc", "details": "glycan notation: IUPAC condensed, linker removed", "method_in_brief": "as §1"}, "Gal(a1-3)Gal(b1-4)Glc": {"system": "Gal(a1-3)Gal(b1-4)Glc", "details": "glycan notation: IUPAC condensed, linker removed", "method_in_brief": "as §1"}, "Gal(a1-3)Gal": {"system": "Gal(a1-3)Gal", "details": "glycan notation: IUPAC condensed, linker removed", "method_in_brief": "as §1"}, "Gal(a1-3)GalNAc": {"system": "Gal(a1-3)GalNAc", "details": "glycan notation: IUPAC condensed, linker removed", "method_in_brief": "as §1"}, "[3]": {"system": "Fuc(a1-3)[Neu5Ac(a2-3)]Gal(b1-4)GlcNAc(b1-3)GalNAc", "details": "glycan notation: IUPAC condensed, linker removed", "method_in_brief": "as §1"}, "[4]": {"system": "Gal(a1-4)Gal(b1-4)GlcNAc(b1-3)Gal(b1-4)Glc", "details": "glycan notation: IUPAC condensed, linker removed", "method_in_brief": "as §1"}, "[5]": {"system": "Gal(a1-3)Gal(b1-4)GlcNAc(b1-2)Man(a1-3)[Gal(a1-3)Gal(b1-4)GlcNAc(b1-2)Man(a1-6)]Man(b1-4)GlcNAc(b1-4)GlcNAc", "details": "glycan notation: IUPAC condensed, linker removed", "method_in_brief": "as §1"}, "Gal(a1-3)Gal(b1-3)Glc": {"system": "Gal(a1-3)Gal(b1-3)Glc", "details": "glycan notation: IUPAC condensed, linker removed", "method_in_brief": "as §1"}, "[6]": {"system": "Gal(a1-3)Gal(b1-3)GlcNAc(b1-2)Man(a1-3)[Gal(a1-3)Gal(b1-3)GlcNAc(b1-2)Man(a1-6)]Man(b1-4)GlcNAc(b1-4)GlcNAc", "details": "glycan notation: IUPAC condensed, linker removed", "method_in_brief": "as §1"}, "[7]": {"system": "Gal(a1-3)Gal(b1-3)GlcNAc(b1-3)GalNAc", "details": "glycan notation: IUPAC condensed, linker removed", "method_in_brief": "as §1"}, "[8]": {"system": "Gal(a1-3)Gal(b1-4)GlcNAc(b1-3)GalNAc", "details": "glycan notation: IUPAC condensed, linker removed", "method_in_brief": "as §1"}, "Gal(a1-3)Gal(b1-4)GlcNAc": {"system": "Gal(a1-3)Gal(b1-4)GlcNAc", "details": "glycan notation: IUPAC condensed, linker removed", "method_in_brief": "as §1"}, "[9]": {"system": "Gal(a1-3)Gal(b1-4)[Fuc(a1-3)]GlcNAc(b1-2)Man(a1-3)[Gal(a1-3)Gal(b1-4)[Fuc(a1-3)]GlcNAc(b1-2)Man(a1-6)]Man(b1-4)GlcNAc(b1-4)GlcNAc", "details": "glycan notation: IUPAC condensed, linker removed; mutation: R125K", "method_in_brief": "as §1"}, "[10]": {"system": "Gal(a1-3)Gal(b1-4)[Fuc(a1-3)]GlcNAc", "details": "glycan notation: IUPAC condensed, linker removed; mutation: R125K", "method_in_brief": "as §1"}},
  "note": "This excerpt belongs to a sample that is enriched for the strongest signals.",
  "data": [
    {"substance": "MpAFP RI GFP (Marinomonas primoryensis)", "values": [
      {"measurement": "glycan array binding signal (z-score)", "setting": "[1]", "value": 2.56}
    ]},
    {"substance": "CHT (Homo sapiens)", "values": [
      {"measurement": "glycan array binding signal (z-score)", "setting": "Fuc(b1-3)GlcNAc; mutation: D138V, E140I", "value": -0.132},
      {"measurement": "glycan array binding signal (z-score)", "setting": "[2]; mutation: D138V, E140I", "value": -0.162},
      {"measurement": "glycan array binding signal (z-score)", "setting": "Gal(a1-4)Gal(b1-4)Gal; mutation: D138V, E140I", "value": -0.141}
    ]},
    {"substance": "Regenerating Gene IV (Homo sapiens), Q9BYZ8", "values": [
      {"measurement": "glycan array binding signal (z-score)", "setting": "Gal(a1-2)Gal", "value": 6.89}
    ]},
    {"substance": "C3b (Homo sapiens), P01024", "values": [
      {"measurement": "glycan array binding signal (z-score)", "setting": "Fuc(a1-4)GlcNAc", "value": 3.19},
      {"measurement": "glycan array binding signal (z-score)", "setting": "Gal(a1-3)Gal(b1-3)GlcNAc", "value": 1.35},
      {"measurement": "glycan array binding signal (z-score)", "setting": "Gal(a1-3)Gal(b1-4)Glc", "value": 1.67},
      {"measurement": "glycan array binding signal (z-score)", "setting": "Gal(a1-3)Gal", "value": 2.77}
    ]},
    {"substance": "wLAT-1A (Homo sapiens), Q01650", "values": [
      {"measurement": "glycan array binding signal (z-score)", "setting": "Gal(a1-3)GalNAc", "value": 0.501}
    ]},
    {"substance": "6RG (Lolium perenne), B9U140", "values": [
      {"measurement": "glycan array binding signal (z-score)", "setting": "Gal(a1-3)Gal(b1-4)Glc", "value": -0.272}
    ]},
    {"substance": "Aggrecan (Rattus norvegicus), NP_071526", "values": [
      {"measurement": "glycan array binding signal (z-score)", "setting": "[3]", "value": 0.658},
      {"measurement": "glycan array binding signal (z-score)", "setting": "Gal(a1-2)Gal", "value": -0.066},
      {"measurement": "glycan array binding signal (z-score)", "setting": "Gal(a1-3)Gal(b1-3)GlcNAc", "value": -0.05},
      {"measurement": "glycan array binding signal (z-score)", "setting": "[4]", "value": -0.204}
    ]},
    {"substance": "Avaren (Actinomycete K97)", "values": [
      {"measurement": "glycan array binding signal (z-score)", "setting": "[5]", "value": -0.106},
      {"measurement": "glycan array binding signal (z-score)", "setting": "Gal(a1-3)Gal(b1-4)Glc", "value": 0.305}
    ]},
    {"substance": "SRLC (Mus musculus), Q8VIF6", "values": [
      {"measurement": "glycan array binding signal (z-score)", "setting": "Gal(a1-3)Gal(b1-3)Glc", "value": -0.234}
    ]},
    {"substance": "PILRa (Mus musculus), Q2YSF3", "values": [
      {"measurement": "glycan array binding signal (z-score)", "setting": "Gal(a1-3)Gal(b1-4)Glc", "value": 0.145}
    ]},
    {"substance": "PILRb (Mus musculus), Q2YSF2", "values": [
      {"measurement": "glycan array binding signal (z-score)", "setting": "[6]", "value": 6.25},
      {"measurement": "glycan array binding signal (z-score)", "setting": "[7]", "value": -0.312},
      {"measurement": "glycan array binding signal (z-score)", "setting": "[8]", "value": -0.089},
      {"measurement": "glycan array binding signal (z-score)", "setting": "Gal(a1-3)Gal(b1-4)GlcNAc", "value": -0.363},
      {"measurement": "glycan array binding signal (z-score)", "setting": "Gal(a1-3)Gal", "value": 2.68}
    ]},
    {"substance": "6RG (Lolium perenne)", "values": [
      {"measurement": "glycan array binding signal (z-score)", "setting": "Gal(a1-4)Gal(b1-4)Gal", "value": 6.25}
    ]},
    {"substance": "Neurocan (Homo sapiens), O14594", "values": [
      {"measurement": "glycan array binding signal (z-score)", "setting": "Fuc(b1-3)GlcNAc", "value": -0.101}
    ]},
    {"substance": "Siglec-8 (Homo sapiens), Q9NYZ4", "values": [
      {"measurement": "glycan array binding signal (z-score)", "setting": "Fuc(a1-4)GlcNAc; mutation: R125K", "value": 2.97},
      {"measurement": "glycan array binding signal (z-score)", "setting": "[9]", "value": 1.51},
      {"measurement": "glycan array binding signal (z-score)", "setting": "[10]", "value": -0.444},
      {"measurement": "glycan array binding signal (z-score)", "setting": "[2]", "value": -0.14}
    ]},
    {"substance": "CHI3L1 (Homo sapiens), P36222", "values": [
      {"measurement": "glycan array binding signal (z-score)", "setting": "Gal(a1-2)Gal", "value": -0.025}
    ]}
  ]
}
